Compound activity: PubChem BioAssay, National Center for Advancing Translational Sciences (NCATS)
In the library only some 4.7% were active in any assay of this set; here they are far more common.
D1 ag: human D1 receptor agonism | P21728 | HEK293 T-REx D1 cells, calcium flux, agonist mode | activation, % at 2 µM | 360,000 tested, 1% active
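Inducible HEK293 T-REx D1 cells, force-coupled to calcium signalling, were plated at 4000 cells/well with tetracycline and held overnight at 30 C. After no-wash calcium dye loading, compound-evoked calcium rise over 180 s flagged agonists.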
D1 PAM: enhances dopamine response at the human D1 receptor | potentiation, % at 10 µM | AID 504651 | HEK293 TREx D1 cells, calcium flux, dopamine EC20 potentiation | 360,000 tested, 0.036% active; in the data active = potentiation above about 30%
D1 antagonist: antagonists of human D1 dopamine receptor. P21728. HEK293 TREx D1 cells, calcium flux, dopamine EC80; hits give low values. activity change, negative = inhibition, % at 10 µM. 360,000 tested, 3.2% active. AID 504652; in the data active = activity change below about -30%
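Inducible Hek293 Trex D1 cells (tetracycline, overnight, 30 C). Calcium dye 30–90 min RT. Antagonist mode: EC80 dopamine added after 180 s compound read.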
TRHR agonist: agonists of human TRH receptor. P34981. TRHR cells, calcium flux fluo-8, FDSS agonist mode. activation, % at 2 µM. 360,000 tested, 0.18% active
Target sequence (P34981 whole entry, looked up): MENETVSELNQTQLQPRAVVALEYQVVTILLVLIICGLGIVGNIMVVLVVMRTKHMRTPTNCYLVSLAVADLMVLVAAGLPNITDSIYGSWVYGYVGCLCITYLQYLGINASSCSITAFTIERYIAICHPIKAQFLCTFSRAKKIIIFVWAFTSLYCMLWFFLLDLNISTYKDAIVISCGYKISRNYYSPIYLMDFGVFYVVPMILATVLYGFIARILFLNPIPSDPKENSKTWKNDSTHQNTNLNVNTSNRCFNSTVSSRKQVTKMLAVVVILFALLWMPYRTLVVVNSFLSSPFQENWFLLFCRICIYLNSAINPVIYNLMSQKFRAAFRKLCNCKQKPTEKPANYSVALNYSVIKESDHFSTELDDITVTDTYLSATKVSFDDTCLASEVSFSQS
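Read-out: compound-evoked intracellular calcium rise in TRHR cells, fluo-8 dye, kinetic FDSS fluorescence at 1 s/cycle following a 10-cycle baseline. Cells cultured overnight before dye loading (30 min–1.5 h, RT).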
TRHR PAM: allosteric enhancers of human TRH receptor; enhancement, % at 2 µM; P34981; TRHR cells, fluo-8 calcium fluorescence, EC20 TRH enhancement; 360,000 tested, 0.66% active; in the data active = enhancement above about 30%
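TRHR-expressing cells loaded with fluo-8 calcium dye were read kinetically (ex 480/em 530) during compound addition, then stimulated with an EC20 of TRH (10 nM final). Enhancement of the Gq-mediated intracellular calcium response was scored.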
Hits are given with their value; n = inactive; x = not tested or not shown. Cut-off read from the data, not from the text of the source, unless noted: active = activation above about 30%; inactive = the rest.

SMILES	D1 ag	D1 PAM	D1 antagonist	TRHR agonist	TRHR PAM
CC1CCN(CCOc2ccc(OCc3ccccc3)cc2)CC1	32.9	n	-41.1	n	n
COc1cccc(-c2ccc3c(N)c(C(=O)c4ccc(Br)cc4)sc3n2)c1	81	n	n	n	n
CCCc1cc(N2CCN(c3ccccc3)CC2)n2cnnc2n1	n	n	n	n	n
NCCCC(=O)N1c2ccccc2Sc2ccc(Cl)cc21	n	n	n	n	n
CCN(Cc1ccncc1)C(=O)c1cc(COc2ccc(C)c(C)c2)on1	n	n	n	n	n
COc1cccc(C=Nc2ccc(N3CCOCC3)cc2)c1O	n	n	n	n	36
CCCN1CCN(C(=O)Cn2ncc3c4ccccc4n(Cc4cccc(Cl)c4)c3c2=O)CC1	n	n	n	n	n
COc1ccccc1CNc1nc(-c2cc(C)n(C)c2C)cs1	n	n	-45.8	n	n
CCn1ncc(C2=NOC(C(=O)Nc3cnn(C45CC6CC(CC(C6)C4)C5)c3)C2)c1C (stereo unspecified)	34	n	n	n	n
O=C(CCCN1C(=O)C(c2ccccc2)Oc2cccnc21)Nc1cccc(F)c1 (stereo unspecified)	n	n	-44	n	n
O=[S+]([O-])(c1c(F)cccc1F)N1CCN([S+](=O)([O-])c2c(F)c(F)c(F)c(F)c2F)CC1	n	n	n	n	n
CN(C)CCC=C1c2ccccc2C=Cc2ccccc21	n	n	-100.1	n	n
COc1ccc(CNC(=O)CCc2c(C)c3ccc(OC)c(C)c3oc2=O)cc1OC	n	n	n	n	n
COc1cccc(NC(=O)CN(C)C(=O)CNC(=O)c2ccccc2F)c1	n	n	-33.2	n	n
CCCCOc1ccc(C(=O)Nc2cc(-c3cn4cccnc4n3)ccc2OC)cc1	n	n	n	n	n
COc1ccc(Br)c(C(=O)Nc2cc3c(cc2N2CCOCC2)n(C)c(=O)n3C)c1	n	n	n	n	n
COc1cccc(CNC(=O)c2ccc(NC(=O)CC3SC(N4CCCCC4)=NC3=O)cc2)c1 (stereo unspecified)	n	n	n	n	n
COc1ccc(-c2cc(-c3ccc4c(c3)NC(=O)CO4)nc3c2COc2ccc(C)cc2-3)cc1	n	n	n	n	n
CCOC(=O)C1=C(C)OC(N)=C(C(=O)OCC)C1c1ccncc1 (stereo unspecified)	n	n	n	n	n
Cn1c(=O)n(C)c2cc(N3CCOCC3)c(NC(=O)c3ccccc3Br)cc21	n	n	-43	n	n
Cc1cc(-n2c(SCC(=O)NCc3cccs3)nc3n[nH]c(C)c3c2=N)ccc1Cl	n	n	-42	n	n
CC(C)(C)c1ccc(C(=O)NCC(=O)OCc2ccc([N+](=O)[O-])cc2)cc1	n	n	-35	n	n
Cc1ccc(CNC(=O)c2ccc3c(O)c(S(=O)(=O)c4ccc(Cl)cc4)c(=O)[nH]c3c2)cc1	n	n	n	n	n
COc1ccc(/C=N/Nc2nc(N3CCCC3)nc(N3CCCC3)n2)c(OC)c1OC	n	n	-42	n	n
CCOC(=O)C1=C(C)Nc2ncnn2C1c1cc(Br)ccc1F (stereo unspecified)	n	n	-33	n	n
SMILES	D1 ag	D1 PAM	D1 antagonist	TRHR agonist	TRHR PAM
CCc1ccc(S(=O)(=O)c2nnn3c2nc(Nc2ccc(F)cc2)c2cc(Cl)ccc23)cc1	n	n	n	n	n
COc1cc(OC)c(N(C)C(=O)c2c(C)oc3ncn(CC(C)C)c(=O)c23)cc1Cl	n	n	n	n	n
CC(=O)c1ccc(S(=O)(=O)Nc2ccc(-c3ccc(N4CCCCC4)nn3)cc2)cc1	n	n	n	n	31.3
CC(Sc1cn(CCNC(=O)c2ccccc2F)c2ccccc12)c1ccccc1 (stereo unspecified)	n	n	n	n	n
CC(C)CCNC(=O)C1CC(c2cccc(F)c2)=NO1 (stereo unspecified)	n	n	n	n	n
CCNC(=O)COC(=O)c1cc(C)n(-c2ccccc2)c1C	n	n	-55	n	n
COc1ccc(-n2nc(C(=O)Nc3ccccc3OC)c3c4ccccc4n(C)c3c2=O)cc1Cl	n	n	n	n	n
CCc1cccc(OCCCn2ccnc2)c1	n	n	-32	n	n
CCc1ccc(C2c3c(-c4cc(C)ccc4O)n[nH]c3C(=O)N2CCO)cc1 (stereo unspecified)	n	n	n	n	n
Cc1nn(CC(=O)N2CCN(c3ccccc3)CC2)c(=O)c2cc3cc(F)ccc3n12	n	n	n	n	n
COC(=O)c1ccc(-n2nnc(-c3nsc(NC(=O)c4ccc(Cl)cc4)n3)c2C)cc1	n	n	-55.4	n	n
CN(C)CC/C=C1/c2ccccc2Sc2c(O)cc(Cl)cc21	44	n	-94	n	n
Cc1ccc(NS(=O)(=O)c2ccc3c(c2)[C@H]2C=CC[C@H]2[C@@H](c2ccc(F)cc2)N3)cc1C	n	n	n	n	n
O=C(NCCC1=CCCCC1)c1ccc2c(c1)ncn2-c1ccc(F)c(F)c1	n	n	n	n	n
COc1ccc(CCNC(=O)C2CCN(c3ccc(N4CCOCC4)nn3)CC2)c(OC)c1	n	n	-33	n	n
CCn1cnc2c(Nc3cc(F)cc(F)c3)nc(C(=O)COc3c(F)c(F)cc(F)c3F)nc21	n	n	n	n	n
COc1ccc(COC(=O)C2CCN(S(=O)(=O)c3ccc(F)cc3)CC2)cc1	37	n	-35	n	n
CCOc1ccccc1NC(=O)C1CCN(S(=O)(=O)c2ccc3[nH]c4c(c3c2)CCCCC4)CC1	n	n	n	n	n
COc1cccc(C(C(=O)NCc2ccco2)N(Cc2ccco2)C(=O)Cn2nnc3ccccc32)c1 (stereo unspecified)	n	n	-33.4	n	n
Cc1cc(CNC(=O)CC2C(=O)NCCN2CC(C)(C)C)nn1C (stereo unspecified)	n	n	-39	n	n
CC(C)OCCCNc1ncnc2sc3c(c12)CCCC3	n	n	n	n	n
Cc1ccc(NC(=O)CN(Cc2ccccc2)S(=O)(=O)c2ccc3nc(C)sc3c2)c(C)c1	n	n	n	n	n
Cc1cc(OCC(=O)OCC(=O)NC2CCCCC2C)ccc1Cl (stereo unspecified)	n	n	-32	n	n
COc1cc(CN(C(=O)COc2ccc(Cl)cc2)c2ccccn2)cc(OC)c1OC	n	n	n	n	n
Cc1ccc(N(C)C(=O)c2sc3nc4n(c(=O)c3c2C)CCCC4)cc1C	n	n	n	n	n
SMILES	D1 ag	D1 PAM	D1 antagonist	TRHR agonist	TRHR PAM
COc1ccccc1N1CCN(C(CNC(=O)C(=O)NCc2ccc(F)cc2)c2cccnc2)CC1 (stereo unspecified)	33.0	n	n	n	n
CC(=O)N1CCN(C(=S)Nc2ccc(SC(F)F)cc2)CC1	n	n	n	n	n
CCc1ccccc1NC(=O)c1cnc2sc(N3CCCC3)nn2c1=O	n	n	n	n	n
COc1ccc2nc(N3CCCC3)c(C#N)cc2c1	40.9	n	n	n	n
CN1CCc2nc3sc(C(=O)Nc4c(F)cccc4F)c(N)c3cc2C1	n	n	n	n	n
COc1ccc(CN2C3CCC2CC(NC(=O)c2cccc(F)c2)C3)cc1 (stereo unspecified)	n	n	n	n	n
Cc1ccc(N(C)C(=O)c2noc3c2CCCCC3)cc1C	n	n	n	n	n
COc1cc(NC(=O)c2n[nH]c(=O)c3ccccc23)cc(OC)c1	n	n	n	n	35
